An excerpt weighted towards active compounds, which were near 19% of everything screened.
MARV entry inh – blocks Marburg virus binding to or entry into cells; Marburg virus pseudotyped entry inhibition, cell reporter; Potency, µM (doses to about 37.8 µM), for inactives: at the highest dose activity change, negative = inhibition, most hits filed as inhibitors; 300,000 compounds, 1.8% hits; AID 540276; calls by dose curve; tested in HEK293 cells; further: potency means the concentration at half of the fitted maximal effect; on the % scale 0 is the no-effect control and ±100 the full control effect
Lassa entry inh – Lassa virus entry inhibition; 300,000 compounds, 1.2% hits; Lassa virus pseudotype entry inhibition, cell reporter; Potency, µM (highest dose often 37.9 µM), without a hit: at the highest dose activity change, negative = inhibition, hits mostly inhibitors; calls by dose curve; tested in HEK293 cells; further: potency means the concentration at half of the fitted maximal effect; on the % scale 0 is the no-effect control and ±100 the full control effect; nearly all actives have a fitted effect of over 50% in size
Pf growth 96h – inhibits malaria parasite growth, 96 h; P. falciparum luciferase reporter growth, 96 h; Potency, µM (doses to about 28.7 µM), inactives show top-dose activity change, negative = inhibition, actives largely listed as inhibitors; 320,000 compounds, 6.9% hits; further: potency means the concentration at half of the fitted maximal effect; on the % scale 0 is the no-effect control and ±100 the full control effect
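96 h incubation, 37 C, 5% CO2, of luciferase-reporter P. falciparum-infected RBCs (2% hematocrit, 0.05% parasitemia final) with test compounds; endpoint luminescence.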
Cycloheximide cs – affects cycloheximide protein synthesis inhibition readout, counter-screen; cell reporter, cycloheximide protein synthesis inhibition counterscreen; max response, %; 300,000 compounds, 12% hits; AID 2314; in the data active means max response mostly above about 13%, no sharp cut-off; inactive means mostly below about 14%; further: read at 38.3 µM for the half of the compounds with a filed dose; 0% is about no effect
Shiga toxin inh – blocks Shiga toxin action in Vero cells; Vero cells, Shiga toxin protein synthesis inhibition reporter; inhibition, % at 38.7 µM; 290,000 compounds, 9.2% hits; in the data active means inhibition mostly above about 28%, no sharp cut-off; inactive means mostly below about 43%; further: 0% is about no effect
Pf growth 48h – inhibits P. falciparum growth in the first generation, 48 h | P. falciparum luciferase growth in erythrocytes, 48 h | Potency, µM (titrated, usually from 28.7 µM), for the others: at the top dose activity change, negative = inhibition, usual class: inhibitors | 310,000 compounds, 5.9% hits; further: potency means the concentration at half of the fitted maximal effect; on the % scale 0 is the no-effect control and ±100 the full control effect
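Erythrocytes infected with P. falciparum carrying an integrated firefly luciferase reporter (2% hematocrit, 0.1% parasitemia final) were exposed to compounds in RPMI 1640 with 0.5% Albumax at 37 C, 5% CO2. Growth inhibition was scored as reduced luminescence.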
* marks the source's active call; other numbers are inactive results; i = inactive; ? = inconclusive; nt = no result given; + = active, no number; [ ] = remark or other dose. Unless noted, the call rests on the fitted dose curve; in most records, active means well fitted inhibition curve with a large enough effect; inconclusive means small, poorly fitted or top-dose-only effect, or another doubt; inactive means no such curve, though single readings can be large or run the other way.

SMILES	MARV entry inh	Lassa entry inh	Pf growth 96h	Cycloheximide cs	Shiga toxin inh	Pf growth 48h
O=C(N/N=C/c1cccc(Oc2ccccc2)c1)c1ccccc1F	nt	nt	?	72.9*	+	?
COC(=O)c1ccccc1-c1c2ccc(=N)cc-2oc2cc(N)ccc12	?	7.94µM*	0.329µM*	nt	nt	1.31µM*
CCOc1ccc(C2C(C#N)=C(N)N3C(=C2C#N)Sc2ccccc23)cc1 (stereo not given)	-0.9%	21.0%	-27.8%	26.3*	65.2*	?
CCN(CC)C(=O)C1CC(=O)OC12CCCCC2 (stereo not given)	10.5%	-4.8%	-19.9%	-1.2	-1.8	14.8%
O=C(Nc1ccc(C(=O)N2CCCCC2)cc1)C1=CSCCO1	nt	nt	?	28.3*	83.6*	60.9%
C=CCOC(=O)C1=C[C@@H](c2cn(C(C)=O)c3ccccc23)C[C@@H](OCCCCO)O1	nt	nt	?	-2.3	-21.3	?
CCc1cccc(NC(=O)c2snc3c(=O)[nH]cnc23)c1	21.9%[46.1 µM]	3.3%	-16.5%	19.0	24.8	4.4%
Clc1ccc(-c2nc(Cc3ccccc3)no2)cc1	15.2%	1.5%	?	30.6*	38.4	nt
COC(=O)/C=C/c1cnc2ccccc2c1	?	13.5%[46.1 µM]	125.3%	36.2*	117.7*	254.5%
CCCOc1ccccc1C1C(C(=O)OC)=CN(C(C)C)C=C1C(=O)OC	?	-0.6%	nt	-1.5	29.1	13.1µM*
CCc1ccc(-c2cc(C)no2)cc1S(=O)(=O)NCc1ccc(OC)c(OC)c1	?	?	-5.7%	-7.7	3.2	2.1%
Cn1c(SCCN2CCOCC2)nc2sc3c(c2c1=O)CCCC3	nt	nt	-3.8%	7.3	11.1	-7.9%
Fc1ccccc1Cn1nnc2c(NCCc3ccccn3)ncnc21	-6.6%	16.5%	?	-2.1	8.7	0.0%
CCCCCc1ccc(OCCCC[n+]2cccc(C)c2)c(CCCCC)c1	?	?	-18.9%	-3.5	-9.1	-9.2%
Cc1cc(C)cc(NS(=O)(=O)c2cc(C(=O)NCc3ccccn3)ccc2Cl)c1	-3.0%	11.3%	?	-1.7	-10.6	12.2%
COC(=O)/C=C/C(=O)N1CCN(c2ccccc2C)CC1	-14.6%	-1.5%	7.38µM*	0.7	1.8	-16.8%
COc1ccc(C2=CSC(/N=C/c3ccc(F)cc3)=NN2)cc1	?	3.6%	?	30.4*	-4.3	0.0%
CCSc1nnc(NC(=O)C2Cc3ccccc3CN2S(=O)(=O)CC)s1 (stereo not given)	?	10.8%	13.1µM*	30.3*	29.9	-6.7%
Cc1cccc(NC(=S)NC(=O)/C=C/c2ccco2)n1	11.1%[46.1 µM]	-3.8%	-12.7%	47.7*	121.2*	nt
CCOc1cc(C(=O)Nc2ccon2)cc(OCC)c1OCC	8.3%	14.7%	nt	2.0	29.2	-4.3%
CC(=O)Nc1ccc2c(c1Br)Cc1ccccc1-2	?	18.9%	nt	nt	nt	nt
CCCC(=O)C1C(=O)CC(C)(C)C(c2cc(C)no2)C1=O (stereo not given)	3.9%	9.3%	0.117µM*	-4.7	-3.4	7.0%
O=C(CSc1ccc2nnc(-c3cccc(F)c3)n2n1)NCc1ccco1	0.1%	1.0%	6.57µM*	-1.8	-8.1	?
CC(Cc1ccccc1Sc1ccccc1)N(C)C (stereo not given)	?	?	?	-4.9	-13.4	?
CC(=O)Nc1nc2ccccc2[nH]1	nt	nt	-11.4%	-2.8	5.3	-3.2%
SMILES	MARV entry inh	Lassa entry inh	Pf growth 96h	Cycloheximide cs	Shiga toxin inh	Pf growth 48h
CN(C)S(=O)(=O)N(CC(=O)Nc1ccccc1F)c1ccccc1	-14.5%	-1.5%	?	-2.3	2.1	-6.7%
O=[N+]([O-])c1ccc(N2CCN(Cc3ccc(Br)o3)CC2)cc1	nt	nt	-11.7%	-1.4	-1.6	-14.8%
O=C(O)CNc1nc(-c2ccccc2)nc2ccccc12	-8.2%	11.1%	10.0%	8.3	-2.3	7.3%
CCc1ccc(C2=CC(c3cccc(Br)c3)n3nnnc3N2)cc1 (stereo not given)	nt	-1.7%[46.1 µM]	nt	nt	nt	nt
Cc1ccc(NC(=O)COC(=O)C2CC2)c(Br)c1	15.3%	16.9%	35.5%	40.3*	61.5*	-0.4%
CCOC(=O)c1ccc(NC(=O)c2nc[nH]c2C(=O)NC2CCN(C(=O)OC(C)(C)C)CC2)cc1	nt	nt	?	3.2	16.8	10.4µM*
CC(=O)Nc1cc(-c2ccc(Cl)cc2)nn1-c1ccccc1	2.6%	0.7%	9.28µM*	0.9	17.1	0.0%
CCn1nc(C)c(Br)c1-c1nc(-c2ccc(C)cc2)no1	-1.4%[14.2 µM]	0.4%	-6.7%	1.3	7.2	14.8%
Cc1ccc(NC(=O)COC(=O)Cn2ccc(C(F)(F)F)n2)cc1Cl	nt	nt	48.8%	nt	nt	21.3%
CN(c1c[nH]c(=O)[nH]c1=O)C1CCCCC1	?	1.6%	9.6%	7.6	4.1	18.0%
O=C1CCC(C(=O)N2CCCCO2)CN1CCc1ccc(Cl)cc1 (stereo not given)	18.4%	?	-18.7%	20.0*	20.2	4.6%
COc1ccc(C(=O)Nc2ccc3[nH]ncc3c2)cc1	nt	nt	133.4%	18.9*	52.7*	157.6%
COc1ccc(C(CCNCc2ccc(OC)c(OC)c2)c2ccc(F)cc2)cc1 (stereo not given)	6.6%[46.1 µM]	0.6%	?	-1.4	6.7	9.28µM*
COc1ccc(/C=C/CN2CCCC(CO)(Cc3cccc(Cl)c3)C2)cc1 (stereo not given)	6.31µM*	10µM*	12.4%	-1.6	2.1	13.1µM*
O=C(N/N=C/c1cccc(Oc2ccccc2)c1)c1cc[n+]([O-])cc1	1.2%[46.1 µM]	24.3%[46.1 µM]	30.2%	2.0	13.0	25.0%
CCn1c(CCCNC(=O)c2cccs2)nc2ccccc21	nt	nt	-11.9%	0.4	-9.8	4.9%
O=C(COC(=O)c1ccc(NS(=O)(=O)c2cccs2)cc1O)NC1CCCCC1	?	-28.3%	2.6%	-2.8	19.0	-8.1%
Cc1cccc(NC(=O)COC(=O)c2ccc(S(=O)(=O)N3CCCCCC3)cc2)c1	2.2%	-25.6%	11.0%	nt	nt	?
O=C(CCN1CCN(c2ccccc2F)CC1)Nc1ccc2c(c1)OCO2	-29.9%	?	3.29µM*	-2.9	-6.0	-5.2%
CC(C)c1ccc(C(C)NC(=S)NC2CCCCC2)cc1 (stereo not given)	nt	nt	3.9%	-1.6	-5.0	11.7µM*
CCNC(=O)COC(=O)c1cc(-c2ccco2)nc2ccccc12	nt	nt	20.0%	9.6	8.9	-1.0%
COc1ccc(C2c3c(ccc4ccccc34)Oc3ncn4nc(-c5ccco5)nc4c32)cc1 (stereo not given)	?	-0.2%	3.7µM*	-5.1	-11.9	?
O=C1N=C(N2CCOCC2)S/C1=C\c1cccnc1	?	8.4%	-8.7%	-1.1	2.6	-8.8%
Cc1cccc(N2CCN(C(=O)CCc3nc4ccccc4[nH]3)CC2C)c1 (stereo not given)	nt	nt	?	-3.9	12.3	nt
O=C(Cn1ccc2ccccc2c1=O)NCCC(=O)N1CCN(C2CCCCC2)CC1	5.9%	16.0%	27.9%	0.8	13.7	-3.4%
Cc1cccc([C@@H]2[C@@H]3C(=O)N(Cc4ccccc4)C(=O)[C@@H]3[C@]3(Cc4ccc(Cl)cc4)C(=O)N(c4ccc(Br)cc4)C(=O)N23)c1	nt	nt	8.28µM*	-1.0	-0.1	?
O=C(CN1C(=O)C2(OCCO2)c2ccccc21)c1ccc(Cl)cc1	4.1%	-4.1%	nt	-1.1	7.1	-1.5%
